According to PubChem BioAssay AID1159580 (chemical genetic matrix, 2015):
“And” between values parts separate entries of the source, which are not always exact repeats. Equal entries are not always repeated. The whole screen tested about 5,500 compounds, of which about 2,000 (36%) were called active. Roughly 18% stayed inconclusive and do not appear here. Rule as the data show it: active = normalized growth mostly below about 0.91 (no sharp cut-off); inconclusive = no clear call, values can overlap the other calls; inactive = mostly above about 0.92. The list shows a part of the results.

Assay: chemical genetic growth profiling, strain panel (AID 1159580);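 also: tested at 20 µM; growth read once vehicle control cultures reached saturation at 30 °C; 1 = growth at the plate median or of vehicle wells; lower values mean less growth of the strain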
Settings: S. cerevisiae deletion strains, growth OD

Measured: normalized growth

COc1ccc2c(c1OC)C(=O)O[C@@H]2[C@H]1c2cc3c(cc2CCN1C)OCO3
inactive: locus YAL013W, strain DEP1, active compounds read low 1.03 | locus YAL021C, strain ccr4, active compounds read low 1.01 | locus YAL026C, strain drs2, active compounds read low 0.993 | locus YAL030W, strain snc1, active compounds read low 0.991 | locus YBL061C, strain skt5, active compounds read low 0.992 | locus YBR009C, strain hhf1, active compounds read low 0.984 | locus YBR021W, strain FUR4, active compounds read low 1.04 | locus YBR023C, strain chs3, active compounds read low 0.987 | locus YBR171W, strain sec66, active compounds read low 1 | locus YBR229C, strain ROT2, active compounds read low 1.01 | locus YBR231C, strain swc5, active compounds read low 0.989 | locus YBR279W, strain paf1, active compounds read low 0.992 | locus YCL011C, strain gbp2, active compounds read low 0.996 | locus YCL016C, strain dcc1, active compounds read low 0.974 | locus YCL029C, strain bik1, active compounds read low 1.02 | locus YCL061C, strain MRC1, active compounds read low 0.995 | locus YCL069W, strain vba3, active compounds read low 1 | locus YCR088W, strain abp1, active compounds read low 0.997 | locus YDL005C, strain med2, active compounds read low 0.997 | locus YDL035C, strain GPR1, active compounds read low 1.03 | locus YDL040C, strain nat1, active compounds read low 0.991 | locus YDL074C, strain BRE1, active compounds read low 1.03 | locus YDL101C, strain DUN1, active compounds read low 1.01 | locus YDL134C, strain PPH21, active compounds read low 1.01 | locus YDL185W, strain tfp1, active compounds read low 1.03 | locus YDL192W, strain arf1, active compounds read low 1.02 | locus YDR001C, strain nth1, active compounds read low 1 | locus YDR069C, strain doa4, active compounds read low 0.981 | locus YDR101C, strain arx1, active compounds read low 1.01 | locus YDR137W, strain rgp1, active compounds read low 0.969 | locus YDR150W, strain NUM1, active compounds read low 1.02 | locus YDR159W, strain sac3, active compounds read low 0.991 | locus YDR162C, strain NBP2, active compounds read low 1.02 | locus YDR195W, strain ref2 0.985 | locus YDR297W, strain sur2, active compounds read low 0.985 | locus YDR318W, strain mcm21, active compounds read low 1.03 | locus YDR334W, strain swr1, active compounds read low 0.998 | locus YDR335W, strain msn5, active compounds read low 0.989 | locus YDR388W, active compounds read low 1.02 | locus YDR392W, strain spt3, active compounds read low 0.929 | locus YDR502C, strain sam2, active compounds read low 1.01 | locus YEL003W, strain gim4, active compounds read low 1.01 | locus YEL037C, strain rad23, active compounds read low 1 | locus YEL061C, strain CIN8 (second series), active compounds read low 1.01 | locus YEL061C, strain CIN8, active compounds read low 1.01 | locus YER015W, strain faa2, active compounds read low 0.974 | locus YER016W, strain bim1, active compounds read low 0.991 | locus YER110C, active compounds read low 1.03 | locus YER111C, strain swi4, active compounds read low 1.01 | locus YER155C, strain BEM2 (second series), active compounds read low 0.995 | locus YER155C, strain BEM2, active compounds read low 1.02 | locus YER167W, strain BCK2, active compounds read low 1.04 | locus YFR010W, strain ubp6, active compounds read low 1.01 | locus YGL078C, strain dbp3, active compounds read low 1.03 | locus YGL086W, strain mad1, active compounds read low 1.03 | locus YGL167C, strain pmr1, active compounds read low 0.984 | locus YGL173C, strain kem1, active compounds read low 0.993 | locus YGL227W, strain vid30, active compounds read low 0.994 | locus YGL240W, strain doc1, active compounds read low 0.958 | locus YGL248W, strain PDE1, active compounds read low 1.02 | locus YGL253W, strain hxk2, active compounds read low 0.999 | locus YGR078C, strain PAC10, active compounds read low 1.01 | locus YGR135W, strain pre9, active compounds read low 1.01 | locus YGR229C, strain SMI1, active compounds read low 1.03 | locus YGR252W, strain gcn5, active compounds read low 1.06 | locus YHR013C, strain ard1, active compounds read low 0.965 | locus YHR027C, strain rpn1, active compounds read low 1.01 | locus YHR030C, strain SLT2, active compounds read low 1.02 | locus YHR079C, strain IRE1 (second series), active compounds read low 1.02 | locus YHR079C, strain IRE1, active compounds read low 0.995 | locus YHR094C, strain hxt1, active compounds read low 1.02 | locus YHR129C, strain ARP1, active compounds read low 1.02 | locus YHR142W, strain chs7, active compounds read low 1.01 | locus YHR200W, strain rpn10, active compounds read low 1.01 | locus YIL066C, strain RNR3, active compounds read low 1.02 | locus YIL073C, strain SPO22, active compounds read low 1.11 | locus YIL125W, strain kgd1, active compounds read low 1.02 | locus YIR030C, strain dcg1, active compounds read low 1.01 | locus YJL092W, strain hpr5, active compounds read low 0.999 | locus YJL095W, strain BCK1 (second series), active compounds read low 0.996 | locus YJL095W, strain BCK1, active compounds read low 1.01 and 1 | locus YJL115W, strain asf1, active compounds read low 0.997 | locus YJL129C, strain trk1, active compounds read low 1.02 | locus YJL134W, strain LCB3, active compounds read low 1.01 | locus YJL154C, strain vps35, active compounds read low 0.999 | locus YJL164C, strain tpk1, active compounds read low 0.984 | locus YJL166W, strain qcr8, active compounds read low 0.975 | locus YJL168C, strain set2, active compounds read low 1.01 | locus YJL187C, strain SWE1 (second series), active compounds read low 1.02 | locus YJL187C, strain SWE1, active compounds read low 0.988 | locus YJR043C, strain POL32, active compounds read low 1.06 | locus YJR066W, strain TOR1, active compounds read low 0.975
